Source: the supplement of paper PMC6411743
± gives the standard deviation of the averaged measurements. The full data set covers some 6,500 targets. This sample favours those with the largest changes.

Compound: Nc1ncnc2c1ncn2[C@@H]1O[C@H](COP(=O)(O)OP(=O)(O)OP(=O)(O)O)[C@@H](O)[C@H]1O [adenosine triphosphate]
Test: NP40-soluble protein abundance relative to vehicle (solubility fold change) (ratio); higher = more soluble protein in presence of ATP
How it was run: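 Crude Jurkat lysate, prepared by Dounce homogenisation, was exposed to eight concentrations from 0.1 to 10 mM for 10 min at room temperature and then 3 min at 37 °C. Solubilisation used 0.8% NP40 with benzonase for 60 min at 4 °C, followed by ultracentrifugation and TMT labelling of the supernatant for LC-MS/MS. After vsn normalisation of intensities, each value is the fold change against the detergent-processed vehicle within each replicate, across three independent experiments.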

Sequence of UniProt Q96PZ0 (Q96PZ0 whole entry): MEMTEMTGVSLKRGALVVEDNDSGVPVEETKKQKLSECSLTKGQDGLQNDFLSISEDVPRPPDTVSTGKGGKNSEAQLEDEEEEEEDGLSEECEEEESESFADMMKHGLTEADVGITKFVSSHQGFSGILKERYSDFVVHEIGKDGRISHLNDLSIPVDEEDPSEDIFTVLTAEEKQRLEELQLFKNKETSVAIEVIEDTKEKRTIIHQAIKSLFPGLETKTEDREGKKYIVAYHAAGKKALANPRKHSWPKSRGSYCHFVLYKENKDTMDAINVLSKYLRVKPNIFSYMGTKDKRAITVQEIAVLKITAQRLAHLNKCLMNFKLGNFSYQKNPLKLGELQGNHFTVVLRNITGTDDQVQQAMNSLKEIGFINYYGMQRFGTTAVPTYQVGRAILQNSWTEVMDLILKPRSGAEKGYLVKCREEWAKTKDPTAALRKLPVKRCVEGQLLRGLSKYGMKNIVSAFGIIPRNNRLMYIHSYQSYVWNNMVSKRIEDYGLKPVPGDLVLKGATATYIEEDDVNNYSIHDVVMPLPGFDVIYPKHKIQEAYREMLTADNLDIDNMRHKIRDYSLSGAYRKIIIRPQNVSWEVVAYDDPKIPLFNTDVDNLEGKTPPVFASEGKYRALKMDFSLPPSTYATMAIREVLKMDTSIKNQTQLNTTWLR
Sequence of UniProt Q9H5N1 (Q9H5N1 whole entry): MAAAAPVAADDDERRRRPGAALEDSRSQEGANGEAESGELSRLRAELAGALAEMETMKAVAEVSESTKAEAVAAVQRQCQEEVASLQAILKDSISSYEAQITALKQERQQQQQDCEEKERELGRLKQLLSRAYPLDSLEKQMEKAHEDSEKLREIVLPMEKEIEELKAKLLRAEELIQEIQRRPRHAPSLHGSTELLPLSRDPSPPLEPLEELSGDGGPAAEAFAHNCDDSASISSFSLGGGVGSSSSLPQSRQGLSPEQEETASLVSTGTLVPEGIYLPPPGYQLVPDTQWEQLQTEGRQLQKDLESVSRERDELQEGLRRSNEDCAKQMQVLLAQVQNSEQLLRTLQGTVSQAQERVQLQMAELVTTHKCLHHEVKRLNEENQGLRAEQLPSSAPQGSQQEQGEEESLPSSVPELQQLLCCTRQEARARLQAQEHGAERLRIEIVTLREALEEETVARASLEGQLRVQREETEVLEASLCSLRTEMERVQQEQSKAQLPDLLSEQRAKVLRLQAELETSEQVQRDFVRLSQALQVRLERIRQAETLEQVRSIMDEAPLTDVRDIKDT
Sequence of UniProt Q9NVP1 (Q9NVP1 whole entry): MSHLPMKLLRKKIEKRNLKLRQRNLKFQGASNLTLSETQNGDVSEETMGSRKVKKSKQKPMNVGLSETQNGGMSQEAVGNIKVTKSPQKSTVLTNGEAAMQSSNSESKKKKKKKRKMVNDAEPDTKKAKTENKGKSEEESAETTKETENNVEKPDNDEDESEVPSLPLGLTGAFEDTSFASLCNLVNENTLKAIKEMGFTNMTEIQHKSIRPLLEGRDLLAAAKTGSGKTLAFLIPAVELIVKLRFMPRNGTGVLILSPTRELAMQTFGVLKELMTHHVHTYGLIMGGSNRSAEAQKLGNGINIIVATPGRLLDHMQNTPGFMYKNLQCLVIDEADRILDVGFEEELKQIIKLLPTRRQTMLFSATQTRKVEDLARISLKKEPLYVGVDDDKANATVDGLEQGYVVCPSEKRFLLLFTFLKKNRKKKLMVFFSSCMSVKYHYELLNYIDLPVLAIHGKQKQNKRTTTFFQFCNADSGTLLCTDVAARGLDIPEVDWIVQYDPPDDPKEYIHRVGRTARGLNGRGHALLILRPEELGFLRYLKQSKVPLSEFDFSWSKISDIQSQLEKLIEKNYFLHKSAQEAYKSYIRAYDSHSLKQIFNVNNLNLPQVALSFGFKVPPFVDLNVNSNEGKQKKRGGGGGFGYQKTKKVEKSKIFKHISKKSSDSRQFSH
Sequence of UniProt Q99653 (Q99653 whole entry): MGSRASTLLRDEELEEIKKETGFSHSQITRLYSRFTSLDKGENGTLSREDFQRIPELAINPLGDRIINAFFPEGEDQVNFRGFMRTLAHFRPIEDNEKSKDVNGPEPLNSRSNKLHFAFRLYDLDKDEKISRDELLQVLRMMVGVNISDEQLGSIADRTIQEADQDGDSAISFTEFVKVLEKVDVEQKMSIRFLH
Sequence of UniProt Q9GZP9 (Q9GZP9 whole entry, one chain of several): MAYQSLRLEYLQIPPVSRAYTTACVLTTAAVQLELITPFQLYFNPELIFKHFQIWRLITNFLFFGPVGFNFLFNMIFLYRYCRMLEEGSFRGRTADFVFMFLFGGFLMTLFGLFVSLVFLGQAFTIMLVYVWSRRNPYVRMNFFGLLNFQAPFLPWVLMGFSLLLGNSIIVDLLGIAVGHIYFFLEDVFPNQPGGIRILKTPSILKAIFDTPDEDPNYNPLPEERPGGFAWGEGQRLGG
Sequence of UniProt Q9H974 (Q9H974 whole entry): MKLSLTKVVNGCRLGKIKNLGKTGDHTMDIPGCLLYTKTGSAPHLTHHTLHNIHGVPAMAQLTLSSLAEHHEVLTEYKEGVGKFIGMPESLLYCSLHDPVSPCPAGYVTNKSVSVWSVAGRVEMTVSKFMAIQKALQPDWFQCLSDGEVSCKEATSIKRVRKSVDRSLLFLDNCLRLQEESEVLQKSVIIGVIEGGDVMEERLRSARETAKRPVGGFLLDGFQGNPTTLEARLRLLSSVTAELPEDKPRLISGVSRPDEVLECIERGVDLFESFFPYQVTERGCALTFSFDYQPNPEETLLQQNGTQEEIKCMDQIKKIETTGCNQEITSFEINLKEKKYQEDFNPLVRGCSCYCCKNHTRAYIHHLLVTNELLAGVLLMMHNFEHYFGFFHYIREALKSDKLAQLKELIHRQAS
Sequence of UniProt Q96II8 (Q96II8 whole entry): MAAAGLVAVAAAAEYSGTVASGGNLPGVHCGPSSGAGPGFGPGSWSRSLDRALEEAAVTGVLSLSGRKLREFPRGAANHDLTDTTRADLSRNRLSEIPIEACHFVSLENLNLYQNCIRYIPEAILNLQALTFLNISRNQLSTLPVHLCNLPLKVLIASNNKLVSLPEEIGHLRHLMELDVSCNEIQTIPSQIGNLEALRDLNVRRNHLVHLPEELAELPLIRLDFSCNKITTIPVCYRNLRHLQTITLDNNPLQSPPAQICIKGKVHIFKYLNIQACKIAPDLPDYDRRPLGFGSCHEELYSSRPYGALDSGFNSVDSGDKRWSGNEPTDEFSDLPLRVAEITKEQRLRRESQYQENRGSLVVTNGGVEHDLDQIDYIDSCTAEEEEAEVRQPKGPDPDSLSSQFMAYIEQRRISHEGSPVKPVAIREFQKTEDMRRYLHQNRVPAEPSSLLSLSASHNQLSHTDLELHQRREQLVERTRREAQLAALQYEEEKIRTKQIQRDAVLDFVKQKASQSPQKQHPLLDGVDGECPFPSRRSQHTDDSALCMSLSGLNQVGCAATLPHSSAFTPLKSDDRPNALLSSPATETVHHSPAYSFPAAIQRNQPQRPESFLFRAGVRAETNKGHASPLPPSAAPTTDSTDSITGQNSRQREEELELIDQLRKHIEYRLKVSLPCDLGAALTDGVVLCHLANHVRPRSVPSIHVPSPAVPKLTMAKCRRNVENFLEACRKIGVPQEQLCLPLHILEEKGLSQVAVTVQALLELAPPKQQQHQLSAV
Sequence of UniProt Q9NYP7 (Q9NYP7 whole entry): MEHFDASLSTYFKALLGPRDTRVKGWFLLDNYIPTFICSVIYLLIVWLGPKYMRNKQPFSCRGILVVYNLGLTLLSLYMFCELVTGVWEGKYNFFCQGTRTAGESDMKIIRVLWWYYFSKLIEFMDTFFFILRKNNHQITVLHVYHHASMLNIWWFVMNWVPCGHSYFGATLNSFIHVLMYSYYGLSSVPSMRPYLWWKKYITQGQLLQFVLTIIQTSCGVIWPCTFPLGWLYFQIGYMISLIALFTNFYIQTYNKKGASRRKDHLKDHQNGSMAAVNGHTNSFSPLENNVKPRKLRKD
Sequence of UniProt Q96NT0 (Q96NT0 whole entry, one chain of several): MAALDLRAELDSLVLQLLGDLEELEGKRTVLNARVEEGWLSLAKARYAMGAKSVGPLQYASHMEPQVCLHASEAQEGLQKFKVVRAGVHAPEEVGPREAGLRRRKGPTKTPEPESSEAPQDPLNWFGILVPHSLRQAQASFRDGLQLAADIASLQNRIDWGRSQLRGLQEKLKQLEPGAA
Sequence of UniProt Q92804 (Q92804 whole entry): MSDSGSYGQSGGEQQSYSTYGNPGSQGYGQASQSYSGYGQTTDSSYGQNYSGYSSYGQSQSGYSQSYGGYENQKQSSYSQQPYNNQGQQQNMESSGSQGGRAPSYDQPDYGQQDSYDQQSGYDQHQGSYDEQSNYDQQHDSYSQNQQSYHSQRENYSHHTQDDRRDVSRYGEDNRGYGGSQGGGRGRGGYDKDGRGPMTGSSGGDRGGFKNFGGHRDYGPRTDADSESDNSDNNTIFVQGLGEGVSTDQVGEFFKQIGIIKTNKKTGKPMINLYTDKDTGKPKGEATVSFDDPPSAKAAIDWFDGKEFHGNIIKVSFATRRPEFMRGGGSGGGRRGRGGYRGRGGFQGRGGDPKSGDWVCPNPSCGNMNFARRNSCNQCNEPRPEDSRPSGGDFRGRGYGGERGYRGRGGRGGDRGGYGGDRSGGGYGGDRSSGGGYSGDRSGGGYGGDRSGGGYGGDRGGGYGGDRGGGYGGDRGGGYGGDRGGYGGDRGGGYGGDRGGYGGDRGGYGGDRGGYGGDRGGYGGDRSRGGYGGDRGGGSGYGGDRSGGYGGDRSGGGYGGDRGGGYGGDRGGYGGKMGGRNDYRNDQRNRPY
Sequence of UniProt Q96IX5 (Q96IX5 whole entry): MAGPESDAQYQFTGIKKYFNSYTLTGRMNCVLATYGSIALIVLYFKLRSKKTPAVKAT

Target	NP40-soluble protein abundance (concentration: 1mM)	NP40-soluble protein abundance (concentration: 2mM)	NP40-soluble protein abundance (concentration: 4mM)	NP40-soluble protein abundance (concentration: 6mM)	NP40-soluble protein abundance (concentration: 8mM)	NP40-soluble protein abundance (concentration: 10mM)
UniProt Q96IX5	0.875 ± 0.049	0.935 ± 0.11	0.936 ± 0.16	0.976 ± 0.15	0.909 ± 0.16	0.99 ± 0.14
UniProt Q92576|Q92576-2	1.05 ± 0.052	1.07 ± 0.056	1.12 ± 0.051	1.22 ± 0.11	1.2 ± 0.048	1.24 ± 0.073
UniProt Q96HN2-2|Q96HN2	0.919 ± 0.042	0.934 ± 0.051	0.898 ± 0.025	0.939 ± 0.052	0.911 ± 0.017	0.934 ± 0.01
PAAF1 (UniProt Q9BRP4)	1.02 ± 0.037	1.04 ± 0.02	1.01 ± 0.072	0.982 ± 0.02	0.977 ± 0.011	1.01 ± 0.023
WDR41 (UniProt Q9HAD4)	1.03 ± 0.026	0.994 ± 0.08	1.08 ± 0.062	1 ± 0.033	1 ± 0.065	1.01 ± 0.043
UniProt Q96II8|Q96II8-2|Q96II8-4	1.17 ± 0.11	1.21 ± 0.057	1.2 ± 0.035	1.22 ± 0.078	1.17 ± 0.068	1.21 ± 0.034
UniProt Q96LT9|Q96LT9-2	1.31 ± 0.027	1.46 ± 0.034	1.75 ± 0.15	1.95 ± 0.12	1.78 ± 0.02	2.06 ± 0.096
DDX18 (UniProt Q9NVP1)	1.21 ± 0.029	1.3 ± 0.024	1.503 ± 0.0076	1.74 ± 0.035	2.07 ± 0.024	2.36 ± 0.16
UniProt Q9H974|Q9H974-4	1.03 ± 0.044	1 ± 0.035	1 ± 0.029	0.996 ± 0.044	1.02 ± 0.016	0.991 ± 0.025
ELMO1 (UniProt Q92556)	1.05 ± 0.05	1.04 ± 0.043	1.02 ± 0.036	1 ± 0.067	1.04 ± 0.038	1.05 ± 0.05
UniProt Q8WYP5|Q8WYP5-2|Q8WYP5-3	1.13 ± 0.037	1.16 ± 0.048	1.28 ± 0.079	1.38 ± 0.096	1.42 ± 0.12	1.53 ± 0.13
RABEP2 (UniProt Q9H5N1)	0.967 ± 0.062	0.941 ± 0.036	0.929 ± 0.035	0.956 ± 0.046	0.905 ± 0.011	0.901 ± 0.039
ATP13A1 (UniProt Q9HD20)	1.01 ± 0.1	1 ± 0.06	1.01 ± 0.064	0.951 ± 0.086	1 ± 0.041	0.978 ± 0.03
MRPL38 (UniProt Q96DV4)	1.04 ± 0.035	0.869 ± 0.076	0.87 ± 0.08	0.925 ± 0.3	0.86 ± 0.15	0.839 ± 0.15
UniProt Q96NT0|B8ZZ99	0.832 ± 0.11	0.87 ± 0.12	0.886 ± 0.061	0.84 ± 0.16	0.863 ± 0.11	0.849 ± 0.16
PUS7 (UniProt Q96PZ0)	0.969 ± 0.059	0.974 ± 0.057	0.967 ± 0.034	0.941 ± 0.076	0.963 ± 0.03	0.968 ± 0.036
UniProt Q9NYP7|Q9NYP7-2	1.07 ± 0.19	1.05 ± 0.12	1.05 ± 0.14	0.94 ± 0.15	1.09 ± 0.17	1.01 ± 0.056
UniProt Q9GZP9|I3L1T3	0.935 ± 0.091	0.903 ± 0.083	0.946 ± 0.13	0.887 ± 0.12	0.944 ± 0.068	0.916 ± 0.11
UniProt Q99653	0.961 ± 0.041	0.989 ± 0.011	0.983 ± 0.029	0.965 ± 0.054	0.961 ± 0.059	0.931 ± 0.037
UniProt Q92804|Q92804-2	1.05 ± 0.14	1.07 ± 0.15	1.24 ± 0.2	1.5 ± 0.29	1.59 ± 0.21	2.05 ± 0.3
UniProt Q9NYK6|Q9NYK6-3	1.09 ± 0.13	1.02 ± 0.026	1.04 ± 0.011	1.05 ± 0.089	0.99 ± 0.066	1.05 ± 0.026
